From PubChem BioAssay (NCI) come the findings set out here.

“And” between values parts separate entries of the source, which are not always exact repeats. Equal values may be shown once. Compounds without any hit were thinned out: in the full panel of roughly 83,000, 20% have a hit.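 For each line, cells grew in 96-well plates with the test compound present at a single concentration for 48 hours.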 The source made the active and inactive calls.

For one assay, the system named is HS 578T breast. The experiment in a line: NCI-60 one-dose screen, 48 h (100 = growth as untreated, 0 = no growth, -100 = all killed). The note with it: 10 µM. How it is done:
Growth inhibition of the HS 578T human tumor cell line is measured as a screen for anti-cancer activity. Cells are grown in 96 well plates and exposed to the test compound for 48 hours. Compounds are tested at a single concentration, which is 10^-5 M for most compounds. The reported endpoint is percent growth (GI% or GIPRCNT), where numbers from 0 - 100% represent growth inhibition, and numbers from -100% - 0 represent cell death. For example, a value of 40 represents 60% growth inhibition. A value of 0 means no net growth occurred over the course of the experiment. A value of -40 indicates 40% of cells at the beginning of the experiment died by the end of the experiment. A value of -100 means all cells are dead at the end of the experiment.
NCI-60 Human Tumor Cell Lines Screen was performed using the standard one-dose NCI protocol, which is described in more detail at https://dtp.cancer.gov/discovery_development/nci-60/default.htm.
Compounds with GIPRCNT values below 10 were considered active. Activity score was based on GIPRCNT using the following formula: […]
Score is 0 for GIPRCNT values of 100 or above, 50 for GIPRCNT values of 0, and 100 for GIPRCNT values of -100.
`COc1ccc(C(=O)/C=C/c2ccc(OCc3cccc(C(F)(F)F)c3)c(OC)c2)cc1OC`: the growth is 98.2% (inactive).

Turning to `CC(=O)/C=C/c1ccc(N(CCO)Cc2ccc(C(C)(C)C)cc2)cc1`, the growth is 65% (inactive).

Staying with this assay, now noted: 10 µM unless noted.
Consider `N#C/C(=C\c1ccc(Br)cc1)n1nnc2c(F)cccc21`, for which the growth is 11% (inactive).

As to `NS(=O)(=O)c1ccc(C(=O)N=Nc2c(O)[nH]c3c(F)cccc23)cc1`, the growth was 103% (inactive).

Consider `COCCn1cc(-c2csc(-c3cn(C)c4ccc(F)cc34)n2)c2cccnc21`, for which the growth was 63.1% (inactive).

As for `CN(C)C1CCN(C(=O)c2ccc(NC(=O)Nc3ccc(-c4nc(N5CCOCC5)c5cccn5n4)cc3)cc2)CC1`, the growth was -32.6% (active).

On to `COc1ccc(C/C(C)=C(/c2ccc(OCCN3CCCC3)cc2)c2ccc(OC(=O)NCc3ccccc3)cc2)cc1`, for which the growth is 81.1% (inactive).

As to `CCN1C(=O)N(c2ccccc2)C2NC(=S)N(/N=C/C=C/c3ccccc3)C21` (stereo not given), the growth is 16.1% (inactive).

Consider `Nc1nc(Cl)nc2c1ncn2C1OC(CO)C(O)C1O` (stereo not given), for which the growth is 108% (inactive).

Take `CCCCn1c(C(=O)c2c[nH]c3ccccc23)n[nH]c1=S`: the growth is 91% (inactive).

Take `CC[C@H](C)[C@H](NC(=O)[C@H](CCCCN)NC(=O)[C@H](CCCCN)NC(=O)[C@@H](NC(=O)[C@@H](NC(=O)[C@@H](N)Cc1cnc[nH]1)[C@@H](C)CC)[C@@H](C)CC)C(=O)N[C@@H](CCCNC(=N)N)C(=O)N[C@H](C(=O)N[C@@H](Cc1c[nH]c2ccccc12)C(=O)N[C@@H](Cc1ccc(O)cc1)C(=O)N[C@@H](CCCNC(=N)N)C(=O)N[C@@H](CCCCN)C(=O)N[C@@H](C)C(=O)N[C@@H](Cc1c[nH]c2ccccc12)C(=O)N[C@@H](Cc1cnc[nH]1)C(=O)N[C@H](C(=O)N[C@@H](CC(C)C)C(=O)NCC(=O)N[C@@H](CCCCN)C(=O)N[C@H](C(N)=O)C(C)C)C(C)C)[C@@H](C)O`: the growth is 11.6% (inactive).

With `CC(C)(C)CC(N)=O`, the growth is 106% (inactive).

`CCOC(=O)c1nc2c3ccccc3cnn2c1C(=O)c1ccc(OC)cc1`: the growth is 101% (inactive).

For `O=Nc1ccc(NO)c2ccccc12`, the growth was 85.4% (inactive) and 96.3% (inactive).

`O=C(N=Nc1c(O)[nH]c2ccccc12)Nc1ccccc1Cl`: the growth is 89.4% (inactive).

For `O=C(Nc1ccc(Cl)c(Cl)c1)Nc1ccc(Cl)c(Cl)c1`, the growth is -45% (active) and 48.8% (inactive).

For the molecule `O=C1OCC2=C1C(c1cccc(C(F)(F)F)c1)c1cc3c(cc1N2CCO)OCCO3` (stereo not given), the growth is 27.8% (inactive).

As to `N=C1/C(=C2\NC3C=CC=CC3S2)C(c2ccc(Cl)cc2)C2C(=O)N(c3ccccc3)C(=S)N12` (stereo not given), the growth was 99.2% (inactive).

For the molecule `O=C(NCc1ccc(Cn2c(=O)sn(-c3ccc(Cl)cc3)c2=O)cc1)OCc1ccc2c(Cl)cc(Cl)c(O)c2n1`, the growth is 69.7% (inactive).

Regarding `CN(C)C(=O)c1cc2cnc(Nc3ccc(-c4csc5c(=S)cc(N6CCOCC6)oc45)cc3)nc2n1C1CCCC1`, the growth was 5.04% (active).

Take `COc1cc2nc3cc([N+](=O)[O-])ccc3c(NCCNCC(C)(C)O)c2cc1OC`: the growth is -2.1% (active).

Take `CC(=O)c1nn(-c2ccccc2)/c(=N/N=Cc2cn(-c3ccccc3)nc2-c2cc3ccccc3oc2=O)s1`: the growth is 115% (inactive).

In the case of `COc1c(O)c(O)cc2c3c(oc12)CC(c1ccc2c(c1)OCO2)CC3=O` (stereo not given), the growth was 93.8% (inactive).

Take `CN(C)CCN1C(=O)c2c(c3c4ccccc4n4c3c3c2c2ccccc2n3C2CC(O)C(O)C4(C)O2)C1=O` (stereo not given): the growth was 41.7% (inactive).

As to `COc1ccc(-c2[nH]c3ccccc3c2-c2ccc(OC)cc2)cc1`, the growth is 49.5% (inactive).

In the case of `C#CCOc1cccc(Nc2ncc3ncn(C4CCN(C(=O)CCl)C4)c3n2)c1` (stereo not given), the growth is 82.2% [6.25 µM] (inactive).

For the molecule `O=[N+]([O-])c1ccc(S(=O)Cc2ccccc2)c([N+](=O)[O-])c1` (stereo not given), the growth is 118% (inactive) and 95.2% (inactive).

As to `CC12OC(CC(O)C1O)n1c3ccccc3c3c4c(c5c6ccccc6n2c5c31)C(=O)N(CCN1CCOCC1)C4=O` (stereo not given), the growth was 23.1% (inactive).

As for `COc1cc(/C=C2\CCC/C(=C\c3cc(CN4CCCC4)c(O)c(OC)c3)C2=O)cc(CN2CCCC2)c1O`, the growth was 63.7% (inactive).

With `O=C(c1cccc(Br)c1)N1CCN(c2ccnc3cc(Cl)ccc23)CC1`, the growth is 112% (inactive).

As to `COc1cc(/C=C2/C=C(c3ccc(C(C)(C)C)cc3)N(CCc3ccc(S(N)(=O)=O)cc3)C2=O)cc(OC)c1OC`, the growth is 69.6% (inactive).

As to `O=C(CN1C(=O)S/C(=C\C(Cl)=C\c2ccccc2)C1=O)NC1C=CS(=O)(=O)C1` (stereo not given), the growth was 51.7% (inactive).

As for `COc1c(F)cc(-n2c(C(=O)N3CC(F)C3)cc3cccnc32)cc1F`, the growth is 105% (inactive).

Regarding `OCCN1CCN(c2cc(-c3cccc(OC(F)(F)F)c3)nc3ccc(N4CCCC4)cc23)CC1`, the growth is 53.9% (inactive).

With `CC(C)=CCc1cc(O)c(O)c2oc3cc(O)cc(O)c3c(=O)c12`, the growth is 92.2% (inactive).

For the molecule `CS(=O)(=O)Nc1cc(-c2ccc3ncnc(Nc4ccc(F)c(Cl)c4)c3c2)cnc1Cl`, the growth was -11.5% (active).

`COc1cc(OC)cc(-c2ccc(-c3ccc(C(=N)N)cn3)s2)c1`: the growth was 84.9% (inactive).

Regarding `C[N+]1=C(/C=C\C=C\c2ccccc2)C(C)(C)c2ccccc21`, the growth was 25% (inactive).

Staying with this assay, now noted: 100 µM.
As to `COc1ccc(C(=O)/C=C/c2ccc(OCc3cccc(C(F)(F)F)c3)c(OC)c2)cc1OC`, the growth is 11.6% (inactive).

As for `CC(=O)/C=C/c1ccc(N(CCO)Cc2ccc(C(C)(C)C)cc2)cc1`, the growth was -52.9% (active).
